PubChem BioAssay (NCI)
Compounds without any hit were thinned out: in the full panel of roughly 83,000, 20% have a hit.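 Single-dose data. Exposure time 48 hours. Values below 10 considered active.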 Unmarked numbers belong to inactive results. Active and inactive are the calls of the source.

test system: SNB-75 CNS; assay: NCI-60 one-dose screen, 48 h (100 = growth as untreated, 0 = no growth, -100 = all killed); details: 10 µM unless noted

Compared with `CC(=O)CCC(=O)OCc1cc(=O)c(O)co1`, `COc1cc(CC(=O)c2ccc(O)c(OC)c2)ccc1O` is lower in growth: 104% for the first, 96.8% for the second.

Going from `O=C(c1nc2ccccc2[nH]1)C1C(c2ccc(Cl)cc2)C2CC3CCCC[C@H]3N2[C@@]12C(=O)Nc1cc(Cl)ccc12` (stereo partly specified) to `COc1ccc(OC)c(-c2cc(-c3ccc(Cl)cc3)c3c(N)c(C(=O)c4ccc(Cl)cc4)sc3n2)c1`, the growth rises from 34.4% to 73.6%.

Going from `COc1cccc(-c2nc3occn3c2-c2ccnc(NCCNS(=O)(=O)c3cccc4ccccc34)n2)c1` to `O=S(=O)(NCCNc1nccc(-c2c(-c3cccc(O)c3)nc3occn23)n1)c1ccccc1`, the growth falls from 103% to 87.8%.

First: NNC(=O)c1ccc(-n2nc(-c3ccccc3)c3ccccc32)cc1
Second: c1ccc(-c2cn3c(ccc4ccccc43)n2)cc1
The growth of the first is higher: 53.6% for the first, 51.9% for the second.

First: COc1cccc(/C=N/NC(=O)c2cnn3c2NC(c2ccccc2)C3)c1Oc1ccccc1 (stereo unspecified)
Second: O=C(Cc1ccccc1)NNc1nc(Cl)nc(N2CCN(C(c3ccccc3)c3ccccc3)CC2)n1
The growth of the first is lower: 60.8% for the first, 96% for the second.

Going from `S=c1cc(S)c2cc(Br)ccc2[nH]1` to `Brc1ccc2[nH]cc(-c3cncn3CCc3ccccc3)c2c1`, the growth falls from 105% to 36.7%.

Compared with `O=C(NCCc1ccccc1)Nc1ccc2cc3ccc(NC(=O)NCCc4ccccc4)cc3nc2c1`, `O=C(CCN1CCCC1)Nc1ccc2c(NCCCCc3ccccc3)c3ccccc3nc2c1` is lower in growth: 17.1% for the first, 16.6% for the second.

Compared with `CCN(CC)CCCC(C)Nc1cc(O)cc2cccnc12` (stereo unspecified), `CCCOc1ccc(/C=N/Nc2cc(C)nc3ccc(Cl)cc23)cc1` is higher in growth: 74.9% for the first, 104% for the second.

Compared with `CCOC(=O)C1=C(C)NC(SCc2cc(=O)oc3ccc(F)cc23)=N[C@@H]1c1cccc2ccccc12`, `Cc1ccc(/C=N/NC(=O)CSc2nc3ccccc3c(=O)n2Cc2ccc(S(N)(=O)=O)cc2)cc1` is lower in growth: 98.8% for the first, 71% for the second.

Compared with `CCCOC(=O)N[C@H]1CCc2c(Cl)c(OC)c(OC)c(OC)c2-c2ccc(SC)c(=O)cc21`, `COc1ccc(C(=O)c2cc(C)c(OC)c(C)c2)c(OC)c1N(C(=O)CCl)C(=O)CCl` is higher in growth: 31.2% for the first, 45.2% for the second.

First: CSc1nc2sc3cccc(Cl)c3n2c(=N)c1C#N
Second: Cc1ccc(S(=O)(=O)NNC(=O)/C(=C\c2ccc(Cl)cc2)c2nc3ccccc3s2)cc1
The growth of the first is higher: 103% for the first, 68.4% for the second.

Compared with `O=[N+]([O-])CC(c1ccccc1)c1c[nH]c2ccccc12` (stereo unspecified), `COc1cccc(-c2ccc3c(c2)NC(=O)/C3=C\c2ccc[nH]2)c1` is higher in growth: 27.2% for the first, 44% for the second.

Going from `Nc1nc(Nc2ccccc2SSc2ccccc2Nc2nc(N)nc(-c3ccc(C(F)(F)F)cc3)n2)nc(-c2ccc(C(F)(F)F)cc2)n1` to `CNC(=O)c1cccc(Cn2nc(C)c(NC(=O)c3ccc(COc4ccc(C(F)(F)F)cc4C)cc3)c2C)n1`, the growth falls from 86.2% to 80.9%.

First: CCCCCC(=O)Oc1ccc(/C(=C(\C)c2ccccc2)c2ccc(OCCN3CCCCC3)cc2)cc1
Second: CCC(=O)Oc1ccc(/C(=C(\C)c2ccccc2)c2ccc(OCCN3CCCCC3)cc2)cc1
The growth of the first is lower: 92% for the first, 96.5% for the second.

First: C/C(=N\Nc1cc(C)nc2ccc(Br)cc12)c1ccc([N+](=O)[O-])cc1
Second: COc1ccc(C(=O)C2C(C#N)C(C#N)C3c4ccccc4C=CN23)cc1 (stereo unspecified)
The growth of the first is higher: 105% for the first, 74.8% for the second.

Compared with `CCNC(=O)Oc1ccc(/C(=C(\C)c2ccccc2)c2ccc(OCCCN(C)C)cc2)cc1`, `O=C(/C=C/c1ccc(F)cc1)c1ccc(NC(=O)N2CCN(c3cc4c(cc3F)c(=O)c(C(=O)O)cn4C3CC3)CC2)cc1` is lower in growth: 90.9% for the first, 90.7% for the second.

Compared with `O=C(/C=C/c1ccc[nH]1)c1ccc(-n2ccc(C(F)(F)F)n2)c(F)c1`, `C#CCNC(=O)[C@H](Cc1ccccc1)NC(=O)[C@]12CC[C@@H](C(=C)C)[C@@H]1[C@H]1CC[C@@H]3[C@@]4(C)CCC(=O)C(C)(C)[C@@H]4CC[C@@]3(C)[C@]1(C)CC2` is higher in growth: 75.6% for the first, 99.2% for the second.

With `COc1cc(-c2n/c(=C\c3c(O)[nH]c4ccc(Cl)cc34)cc3c2=Nc2ccccc2-3)ccc1F` the growth was -39.5% (active).
`O=C1Nc2cc(-c3cccc(O)c3)ccc2/C1=C/c1ccc[nH]1` was tested, and the growth was -13.7% (active).
In the case of `COc1ccc(C(=O)c2cc(OC)c(OC)c(OC)c2)cc1O`, the growth was -0.83% (active).
With `C#CCNC(=O)c1cccc2c1cc(C)n2-c1nc2c(c(NCc3ccccc3)n1)CCCC2` the growth was 5.33% (active).

test system: SNB-19 CNS; assay: as above; details: 10 µM unless noted

First: CC(=O)CCC(=O)OCc1cc(=O)c(O)co1
Second: COc1cc(CC(=O)c2ccc(O)c(OC)c2)ccc1O
The growth of the first is higher: 104% for the first, 98.2% for the second.

Compared with `O=C(c1nc2ccccc2[nH]1)C1C(c2ccc(Cl)cc2)C2CC3CCCC[C@H]3N2[C@@]12C(=O)Nc1cc(Cl)ccc12` (stereo partly specified), `COc1ccc(OC)c(-c2cc(-c3ccc(Cl)cc3)c3c(N)c(C(=O)c4ccc(Cl)cc4)sc3n2)c1` is higher in growth: 59% for the first, 103% for the second.

Compared with `COc1cccc(-c2nc3occn3c2-c2ccnc(NCCNS(=O)(=O)c3cccc4ccccc34)n2)c1`, `O=S(=O)(NCCNc1nccc(-c2c(-c3cccc(O)c3)nc3occn23)n1)c1ccccc1` is lower in growth: 97.8% for the first, 94.8% for the second.

First: NNC(=O)c1ccc(-n2nc(-c3ccccc3)c3ccccc32)cc1
Second: c1ccc(-c2cn3c(ccc4ccccc43)n2)cc1
The growth of the first is higher: 66.1% for the first, 65% for the second.

Compared with `O=C1Nc2cc(-c3cccc(O)c3)ccc2/C1=C/c1ccc[nH]1`, `COc1cccc(-c2ccc3c(c2)NC(=O)/C3=C\c2ccc[nH]2)c1` is higher in growth: 43.4% for the first, 81.6% for the second.

First: COc1cccc(/C=N/NC(=O)c2cnn3c2NC(c2ccccc2)C3)c1Oc1ccccc1 (stereo unspecified)
Second: O=C(Cc1ccccc1)NNc1nc(Cl)nc(N2CCN(C(c3ccccc3)c3ccccc3)CC2)n1
The growth of the first is lower: 75.4% for the first, 94% for the second.

Going from `S=c1cc(S)c2cc(Br)ccc2[nH]1` to `Brc1ccc2[nH]cc(-c3cncn3CCc3ccccc3)c2c1`, the growth falls from 94.1% to 65.6%.

Going from `CCN(CC)CCCC(C)Nc1cc(O)cc2cccnc12` (stereo unspecified) to `CCCOc1ccc(/C=N/Nc2cc(C)nc3ccc(Cl)cc23)cc1`, the growth falls from 93.8% to 58.6%.

Going from `CCOC(=O)C1=C(C)NC(SCc2cc(=O)oc3ccc(F)cc23)=N[C@@H]1c1cccc2ccccc12` to `Cc1ccc(/C=N/NC(=O)CSc2nc3ccccc3c(=O)n2Cc2ccc(S(N)(=O)=O)cc2)cc1`, the growth falls from 101% to 89.9%.

First: COc1ccc(C(=O)c2cc(OC)c(OC)c(OC)c2)cc1O
Second: COc1ccc(C(=O)c2cc(C)c(OC)c(C)c2)c(OC)c1N(C(=O)CCl)C(=O)CCl
The growth of the first is higher: 28.5% for the first, 11.9% for the second.

Going from `CCCOC(=O)N[C@H]1CCc2c(Cl)c(OC)c(OC)c(OC)c2-c2ccc(SC)c(=O)cc21` to `CNC(=O)c1cccc(Cn2nc(C)c(NC(=O)c3ccc(COc4ccc(C(F)(F)F)cc4C)cc3)c2C)n1`, the growth rises from 31% to 47.8%.

First: CSc1nc2sc3cccc(Cl)c3n2c(=N)c1C#N
Second: Cc1ccc(S(=O)(=O)NNC(=O)/C(=C\c2ccc(Cl)cc2)c2nc3ccccc3s2)cc1
The growth of the first is higher: 109% for the first, 88.3% for the second.

Going from `O=[N+]([O-])CC(c1ccccc1)c1c[nH]c2ccccc12` (stereo unspecified) to `C/C(=N\Nc1cc(C)nc2ccc(Br)cc12)c1ccc([N+](=O)[O-])cc1`, the growth rises from 58% to 75.7%.

First: Nc1nc(Nc2ccccc2SSc2ccccc2Nc2nc(N)nc(-c3ccc(C(F)(F)F)cc3)n2)nc(-c2ccc(C(F)(F)F)cc2)n1
Second: CCNC(=O)Oc1ccc(/C(=C(\C)c2ccccc2)c2ccc(OCCCN(C)C)cc2)cc1
The growth of the first is lower: 58% for the first, 88.3% for the second.

Going from `CCCCCC(=O)Oc1ccc(/C(=C(\C)c2ccccc2)c2ccc(OCCN3CCCCC3)cc2)cc1` to `CCC(=O)Oc1ccc(/C(=C(\C)c2ccccc2)c2ccc(OCCN3CCCCC3)cc2)cc1`, the growth falls from 89.6% to 85%.

Compared with `O=C(/C=C/c1ccc(F)cc1)c1ccc(NC(=O)N2CCN(c3cc4c(cc3F)c(=O)c(C(=O)O)cn4C3CC3)CC2)cc1`, `O=C(/C=C/c1ccc[nH]1)c1ccc(-n2ccc(C(F)(F)F)n2)c(F)c1` is higher in growth: 88.1% for the first, 101% for the second.

Going from `COc1ccc(C(=O)C2C(C#N)C(C#N)C3c4ccccc4C=CN23)cc1` (stereo unspecified) to `C#CCNC(=O)[C@H](Cc1ccccc1)NC(=O)[C@]12CC[C@@H](C(=C)C)[C@@H]1[C@H]1CC[C@@H]3[C@@]4(C)CCC(=O)C(C)(C)[C@@H]4CC[C@@]3(C)[C@]1(C)CC2`, the growth falls from 85.4% to 82.6%.

For `COc1cc(-c2n/c(=C\c3c(O)[nH]c4ccc(Cl)cc34)cc3c2=Nc2ccccc2-3)ccc1F`, the growth was 2.79% (active).
`O=C(NCCc1ccccc1)Nc1ccc2cc3ccc(NC(=O)NCCc4ccccc4)cc3nc2c1` was tested, and the growth was -31.8% (active).
With `O=C(CCN1CCCC1)Nc1ccc2c(NCCCCc3ccccc3)c3ccccc3nc2c1` the growth was -49.5% (active).
`C#CCNC(=O)c1cccc2c1cc(C)n2-c1nc2c(c(NCc3ccccc3)n1)CCCC2` was tested, and the growth was -24.9% (active).
